Results filed as inconclusive are left out. Where a call stands in place of a potency, no number is given. The source made the active and inactive calls. Calls come from the whole dose curve; as a rule, active = well fitted activation curve with a large enough effect in the repeat runs; inconclusive = weak or mixed curves; inactive = flat fitted curve, though single readings scatter.
Potency is the fitted concentration of half-maximal effect.

The assay is described as follows: A CellTox Green Cytotoxicity Assay to monitor cytotoxicity in HepG2 cells - 32 hour (AID 1224883). Note: nearly all actives have a fitted effect of over 50% in size. As to conditions: CellTox Green fluorescence; series mostly up to 76.8 µM. A digest of the protocol: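 Real-time, homogeneous cytotoxicity readout: dead-cell DNA staining by CellTox Green in HepG2 monolayers, fluorescence measured at timed intervals up to 40 h of continuous compound exposure.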
For `O=C(CCN1CCC(c2ccccc2)C1)c1ccc2c(c1)OCCO2` (stereo not given), the Potency was 26.8 µM (active).

In the case of `C=C(C)CCO`, the Potency entry was “inactive”.

Regarding `CSc1ccc(O)cc1C`, the Potency result is “inactive”.

Consider `Cc1cccc2c1ccc1ccccc12`, for which the Potency entry was “inactive”.

On to `NCc1cccc(C2CCN(C(=O)c3ccc(C#Cc4ccccc4F)o3)CC2)c1`, for which the Potency was 43.6 µM (active). Consider `CCN(CC)c1ccc(C=O)c(O)c1`, for which the Potency result is “inactive”. On to `CN1CCN(CCCN2c3ccccc3Sc3ccc(Cl)cc32)CC1`, for which the Potency was 23.9 µM (active). Consider `O=C(NCc1ncc(C(F)(F)F)cc1Cl)c1c(Cl)cccc1Cl`, for which the Potency is 21.9 µM (active). The same measure for `CCC(C)(C)c1ccc(CC(C)CN2C[C@@H](C)O[C@@H](C)C2)cc1` (stereo not given in full): 21.3 µM (active); for `O=C(Cl)c1ccc(Cl)cc1Cl`: 54.9 µM (active). The same measure for `C=CC(=O)O[C@H]1C[C@@H]2CC[C@@]1(C)C2(C)C`: “inactive”. As for `C=C1CC[C@H]2O[C@]2(C)CC[C@@H]2[C@@H]1CC2(C)C`, the Potency result was “inactive”. With `O=C(CCCCCCCCc1cccnc1)N1CCC(C=C(c2ccccc2)c2ccccc2)CC1`, the Potency result was “inactive”. Take `CN(C)CCOc1ccc(/C(=C(/CCCl)c2ccccc2)c2ccccc2)cc1`: the Potency is 32.5 µM (active).

Regarding `O=C1OC(O)C(C(Cl)Cl)=C1Cl` (stereo not given), the Potency is 45 µM (active).

Turning to `CCc1c(C)cc(N)c(CC)c1N`, the Potency entry was “inactive”.

Regarding `Cc1ccc(C2OC[C@@H]3OC(c4ccc(C)cc4)O[C@H]([C@H](O)CO)[C@@H]3O2)cc1` (stereo not given in full), the Potency result was “inactive”. The same measure for `CCC1(C)C(=O)N(Cl)C(=O)N1Cl` (stereo not given): “inactive”; for `CCCCCc1ccc(O)cc1`: 49 µM (active); for `CC(O)(c1ccc(Cl)cc1)c1ccc(Cl)cc1`: 49 µM (active).

The values above are taken from PubChem BioAssay (Tox21).
